These results are taken from PubChem BioAssay.

Test [1] has as its system Plasmodium falciparum Sir2 (PF13_0152, Sir2A). In words: pfSir2 binders on small-molecule microarrays, primary screen, biochemical, small-molecule microarray, 635 nm fluorescence (AID 1098).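 Note: score merges spot fluorescence intensity with its signal-to-noise ratio.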 The settings on record: small-molecule microarray binding, fluorescence 635 nm; higher = more signal.
Test [2] is described as follows: small-molecule microarray binders of probe aDKK1, primary screen, biochemical, biotinylated probe, 635/667 nm fluorescence (AID 1099).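 Note: score merges 667nm spot fluorescence with signal to noise across triplicate slides.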 The settings on record: higher = more signal.
Test [3] is described as follows: small-molecule microarray binders of probe aCHRDL2, primary screen, biochemical, biotinylated probe, 635/667 nm fluorescence (AID 1100). The following applies: higher = more signal.
The nature of test [4]: splicing luciferase reporter signal modulators, primary screen, spliceosome inhibition project, cell-based, HEK293, splice +/- reporter (AID 1101).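 Note: HEK293 cells carrying a splicing-competent luciferase reporter gene; test concentration not given here.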 The following applies: luminescence, 24 h, higher = more signal, called active from +8 up or from −8 down. In general terms: In a reporter assay the amount or activity of a reporter protein is the signal.
Test [5] has as its target Fibroblast growth factor 10 (Homo sapiens) (UniProt O15520). The test is described as follows: FGF10 binders on small-molecule microarrays, primary screen, biochemical, small-molecule microarray, 635 nm fluorescence (AID 1102). The settings on record: FGF10 binding, fluorescence 635 nm, higher = more signal.
Test [6] has as its system glycogen synthase kinase-3 (GSK3A per assay name; protocol says GSK3B). The test is described as follows: GSK3 binders on small-molecule microarrays, primary screen, biochemical, small-molecule microarray, 635 nm fluorescence, GSK3A (AID 1103). Note: the record names both GSK3A and GSK3B. The settings on record: small-molecule microarray binding, fluorescence 635 nm; higher = more signal.
In test [7] the target is Epidermal growth factor receptor (Homo sapiens) (UniProt P00533). The test is described as follows: EGFR binders on small-molecule microarrays, primary screen, biochemical, small-molecule microarray, 635 nm fluorescence (AID 1104).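 Note: score merges 667 nm emission intensity with spot signal to noise over triplicate slides.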 The following applies: EGFR binding, higher = more signal.
For test [8], the target named is Follistatin-related protein 3 (Homo sapiens) (UniProt O95633). In words: FSTL3 binders on small-molecule microarrays, primary screen, biochemical, small-molecule microarray, 635 nm fluorescence (AID 1105).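 Note: score merges emission near 667 nm and signal to noise per printed spot across three slides.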 The settings on record: FSTL3 binding, higher = more signal.
For test [9], the target named is Dickkopf-related protein 1 (Homo sapiens) (UniProt O94907). The test is described as follows: DKK1 binders on small-molecule microarrays, primary screen, biochemical, small-molecule microarray, 635 nm fluorescence scan (AID 1106).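 Note: score merges emission near 667 nm with signal to noise over three replicate slides.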 The settings on record: DKK1 binding, higher = more signal.
The test system of test [10] is Inhibin beta A chain (activin A). The test is described as follows: INHBA (activin A) binders on microarrays, primary screen, biochemical, small-molecule microarray, 635 nm fluorescence scan (AID 1107).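 Note: mouse activin A protein probed at 4.33 µg/mL on printed slides; score merges bound-protein fluorescence near 667 nm with spot signal-to-noise.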 The following applies: small-molecule microarray binding, higher = more signal.
For test [11], the system named is Human papillomavirus type 1a protein E7 (residues 44-93). In words: HPV1a E7 fragment binders on microarrays, primary screen, biochemical, small-molecule microarray, residues 44-93, 635 nm fluorescence (AID 1108).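 Note: E7 fragment applied at 1 µg/mL in TBST for 1 h at 4 C; score combines spot fluorescence with its signal to noise ratio.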 The settings on record: small-molecule microarray binding, fluorescence 635 nm; higher = more signal.
Test [12] in a line: modulators of HCV replicon luciferase signal, primary screen, HCV replication inhibitor project, Huh7 cells, luciferase reporter (AID 1109).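 Note: huh7 hepatoma cells harbouring a luciferase neomycin HCV replicon reporter; luciferase luminescence as measure of HCV replicon replication; test concentration not given here.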 The settings on record: 48 h, higher = more signal. On the technique in general: A replicon is a self-replicating genome or part of one, used to study replication in cells.
Test [13] concerns the target Left-right determination factor 2 (Homo sapiens) (UniProt O00292). The test is described as follows: LEFTY2 binders on small-molecule microarrays, primary screen, biochemical, small-molecule microarray, 635 nm fluorescence scan (AID 1110). The settings on record: LEFTY2 binding, higher = more signal.
Test [14] deals with Calmodulin-1 (Homo sapiens) (UniProt P0DP23). The test is described as follows: CALM1 binders on microarrays, EGTA buffer, profiling panel, biochemical, small-molecule microarray, Cy5-labelled CALM1 (AID 1111).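 Note: labelled calmodulin applied in Tris saline Tween buffer holding calcium plus EGTA and DTT.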 The settings on record: Cy5-CALM1 binding fluorescence, higher = more signal.
Test [15] has the same target. In words: calcium-bound CALM1 binders on microarrays, profiling panel, artefact control for SMM control-protein annotation, biochemical, small-molecule microarray, Cy5-labelled CALM1, plus calcium (AID 1112).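 Note: score merges spot fluorescence with signal to noise from triplicate slides.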 The following applies: Cy5-CALM1 binding fluorescence, higher = more signal.
Test [16] is described as follows: small-molecule microarray binders of probe aWnt5a, primary screen, biochemical, biotinylated probe, 635/667 nm fluorescence (AID 1113).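 Note: score merges 667 nm fluorescence intensity with signal-to-noise per printed feature.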 The following applies: higher = more signal.
Test [17] can be described thus: small-molecule microarray binders of probe aShh, primary screen, biochemical, biotinylated probe, 635/667 nm fluorescence (AID 1114).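 Note: probe is biotin-labelled aShh protein from a stem cell growth factor screen; measures binding of labelled protein to compounds printed on the slide; score merges feature fluorescence at 667 nm with signal-to-noise.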 The settings on record: higher = more signal.
Test [18] is described as follows: small-molecule microarray binders of probe aNog, primary screen, biochemical, biotinylated probe, 635/667 nm fluorescence (AID 1115).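 Note: probe is biotinylated aNog protein used at 0.15 µg/mL for 1 h at 4 C; z-score combines 667 nm fluorescence of each spot with its signal to noise.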 The settings on record: higher = more signal.
Test [19] deals with Torsin-1A-interacting protein 1 (Homo sapiens) (UniProt Q5JTV8). In words: LAP1 binders from COS7 cell lysate, primary screen, small-molecule microarray, 635/667 nm fluorescence (AID 1116). The following applies: COS7-hLAP1 lysate binding, 635 nm fluorescence, higher = more signal.
For test [20], the target named is Alpha-bungarotoxin (Bungarus multicinctus) (UniProt P60615). The test is described as follows: alpha-bungarotoxin binders on microarray, profiling panel, artefact control for SMM control protein annotation, biochemical, small-molecule microarray, Alexa647 label, 635/667 nm fluorescence (AID 1117). The settings on record: alpha-BTX-A647 binding fluorescence, higher = more signal.

The source made the active and inactive calls.

Sequence of Fibroblast growth factor 10 (Homo sapiens) (O15520 whole entry, looked up): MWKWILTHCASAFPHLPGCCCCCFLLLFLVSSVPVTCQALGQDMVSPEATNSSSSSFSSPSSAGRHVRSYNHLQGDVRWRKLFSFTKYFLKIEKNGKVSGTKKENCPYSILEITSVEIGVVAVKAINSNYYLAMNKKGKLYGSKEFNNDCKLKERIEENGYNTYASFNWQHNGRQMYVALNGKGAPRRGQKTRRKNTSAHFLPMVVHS
Sequence of Left-right determination factor 2 (Homo sapiens) (O00292 whole entry, looked up): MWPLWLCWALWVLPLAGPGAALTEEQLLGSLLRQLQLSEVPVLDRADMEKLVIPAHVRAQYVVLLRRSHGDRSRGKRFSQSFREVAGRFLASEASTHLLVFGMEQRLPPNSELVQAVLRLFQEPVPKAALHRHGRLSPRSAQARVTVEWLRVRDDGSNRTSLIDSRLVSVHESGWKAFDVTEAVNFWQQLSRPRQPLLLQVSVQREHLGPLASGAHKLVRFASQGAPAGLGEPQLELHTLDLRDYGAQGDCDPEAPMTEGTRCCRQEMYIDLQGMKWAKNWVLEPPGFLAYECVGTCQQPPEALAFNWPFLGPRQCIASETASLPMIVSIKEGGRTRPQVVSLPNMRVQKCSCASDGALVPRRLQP
Sequence of Follistatin-related protein 3 (Homo sapiens) (O95633 whole entry, looked up): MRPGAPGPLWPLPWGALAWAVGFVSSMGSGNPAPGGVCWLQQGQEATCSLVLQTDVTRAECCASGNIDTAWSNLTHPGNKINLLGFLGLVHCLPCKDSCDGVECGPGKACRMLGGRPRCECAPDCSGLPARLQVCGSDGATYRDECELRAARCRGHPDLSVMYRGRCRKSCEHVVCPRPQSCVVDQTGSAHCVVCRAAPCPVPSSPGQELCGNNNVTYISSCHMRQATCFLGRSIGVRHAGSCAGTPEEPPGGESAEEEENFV
Sequence of Alpha-bungarotoxin (Bungarus multicinctus) (P60615 whole entry, looked up): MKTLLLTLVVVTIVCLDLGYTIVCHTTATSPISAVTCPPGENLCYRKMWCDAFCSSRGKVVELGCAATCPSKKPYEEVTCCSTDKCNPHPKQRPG
Sequence of Dickkopf-related protein 1 (Homo sapiens) (O94907 whole entry, looked up): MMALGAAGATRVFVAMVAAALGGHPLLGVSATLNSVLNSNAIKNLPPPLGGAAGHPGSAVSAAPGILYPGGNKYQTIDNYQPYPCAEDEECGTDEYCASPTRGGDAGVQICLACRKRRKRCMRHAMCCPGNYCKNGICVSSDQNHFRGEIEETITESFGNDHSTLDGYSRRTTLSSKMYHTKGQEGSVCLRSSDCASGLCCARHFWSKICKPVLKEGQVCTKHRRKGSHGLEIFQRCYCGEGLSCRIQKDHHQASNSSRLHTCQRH
Sequence of Epidermal growth factor receptor (Homo sapiens) (P00533 whole entry, looked up): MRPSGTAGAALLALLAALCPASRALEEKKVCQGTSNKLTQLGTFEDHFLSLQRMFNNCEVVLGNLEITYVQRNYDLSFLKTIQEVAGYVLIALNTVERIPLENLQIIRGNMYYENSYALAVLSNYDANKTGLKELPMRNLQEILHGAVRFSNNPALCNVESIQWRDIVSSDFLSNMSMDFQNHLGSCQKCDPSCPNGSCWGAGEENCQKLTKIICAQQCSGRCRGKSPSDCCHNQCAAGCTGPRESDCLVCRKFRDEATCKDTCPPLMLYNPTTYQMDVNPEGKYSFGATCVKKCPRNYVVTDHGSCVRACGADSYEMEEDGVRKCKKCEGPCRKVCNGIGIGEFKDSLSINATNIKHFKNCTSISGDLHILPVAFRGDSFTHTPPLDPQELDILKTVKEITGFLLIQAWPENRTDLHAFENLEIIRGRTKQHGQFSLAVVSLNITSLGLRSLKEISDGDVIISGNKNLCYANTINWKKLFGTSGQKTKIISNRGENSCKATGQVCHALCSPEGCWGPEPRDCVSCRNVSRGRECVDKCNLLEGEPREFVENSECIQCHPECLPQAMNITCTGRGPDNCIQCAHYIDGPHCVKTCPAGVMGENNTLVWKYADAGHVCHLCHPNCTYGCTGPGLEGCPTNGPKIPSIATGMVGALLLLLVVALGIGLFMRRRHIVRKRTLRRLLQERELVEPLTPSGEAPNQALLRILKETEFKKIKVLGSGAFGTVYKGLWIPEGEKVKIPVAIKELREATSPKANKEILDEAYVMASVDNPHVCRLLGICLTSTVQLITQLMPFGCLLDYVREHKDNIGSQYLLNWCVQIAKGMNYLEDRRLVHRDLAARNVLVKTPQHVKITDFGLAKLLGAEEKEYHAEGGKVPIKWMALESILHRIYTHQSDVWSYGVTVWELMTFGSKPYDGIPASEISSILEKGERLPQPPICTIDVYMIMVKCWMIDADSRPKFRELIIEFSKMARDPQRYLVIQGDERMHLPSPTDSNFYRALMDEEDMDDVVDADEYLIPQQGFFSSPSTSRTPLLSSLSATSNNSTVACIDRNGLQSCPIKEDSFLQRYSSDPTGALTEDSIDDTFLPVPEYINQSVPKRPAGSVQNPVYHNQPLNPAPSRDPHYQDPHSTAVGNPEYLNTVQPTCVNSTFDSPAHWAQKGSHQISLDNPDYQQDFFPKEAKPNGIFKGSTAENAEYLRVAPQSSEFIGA
Sequence of Torsin-1A-interacting protein 1 (Homo sapiens) (Q5JTV8 whole entry, looked up): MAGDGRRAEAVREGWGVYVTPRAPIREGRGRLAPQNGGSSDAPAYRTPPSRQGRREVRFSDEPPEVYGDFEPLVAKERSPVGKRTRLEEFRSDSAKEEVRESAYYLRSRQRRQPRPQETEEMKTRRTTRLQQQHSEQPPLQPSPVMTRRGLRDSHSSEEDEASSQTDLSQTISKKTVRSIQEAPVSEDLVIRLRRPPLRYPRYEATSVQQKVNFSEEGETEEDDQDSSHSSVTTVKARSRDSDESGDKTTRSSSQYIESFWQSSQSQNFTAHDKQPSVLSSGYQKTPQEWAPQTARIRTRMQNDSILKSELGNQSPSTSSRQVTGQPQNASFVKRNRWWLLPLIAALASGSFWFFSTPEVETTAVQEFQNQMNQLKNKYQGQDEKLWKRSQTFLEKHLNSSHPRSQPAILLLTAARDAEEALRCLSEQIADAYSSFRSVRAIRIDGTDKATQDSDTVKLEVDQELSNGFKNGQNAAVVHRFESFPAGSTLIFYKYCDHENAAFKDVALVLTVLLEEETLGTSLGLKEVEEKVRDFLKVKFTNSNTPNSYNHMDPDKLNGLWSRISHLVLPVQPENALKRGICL

For `O=C1NC(=O)C2C1C=CC(C(O)c1ccc(I)cc1)N2Nc1ccc(Cl)cc1Cl` (stereo not given), the composite z-score in test [1] is 1.03; in test [2], 0.418; in test [3], 1.08; in test [5], 0.41; in test [6] it was 0.782; in test [7], -0.079. For the same molecule, the composite z-score in test [8] was 0.425; in test [9] it was -0.235; in test [10], 0.871; in test [11] it was 1.36; in [13] it was -0.562; in [14], 1.84. Moreover, the composite z-score in test [15] was 0.99; in test [16] it was -0.0236; in test [17] it was -0.0056; in [18], 1.66; in test [19] it was 1.05; in test [20] it was 1.1. For the same molecule, the figures for the z-score in test [4] and in test [12] were -1.09 (inactive) and -0.644, respectively.

In the case of `COCCCNC(=O)[C@]1(Cc2ccccc2)N=C(c2ccc(OCCCO)cc2)O[C@@H]1c1ccccc1CN=[N+]=[N-]`, the composite z-score in test [1] stood at 1.24; in test [2], 1.2; in test [3] it was 1.29; in [5] it was 1.49; in test [6] it was 0.98; in [7], 0.25. Further, the composite z-score in test [8] is 0.721; in test [9], -0.0836; in test [10] it was 0.608; in test [11], 0.128; in test [13], -0.254; in [14] it was 1.02. In addition, the composite z-score in test [15] was 0.562; in [16] it was 0.116; in [17], 0.585; in test [18] it was 0.918; in test [19], 2.48; in test [20] it was 0.315. In addition, the z-score is -0.97 (inactive) in test [4] and -2.18 in test [12].

With `COc1cc(CO)cc(I)c1O[C@H]1C=C(C(=O)NCCO)C[C@@H](N(C(=O)c2cc3ccccc3oc2=O)C2CCCCCC2)[C@@H]1O`, the composite z-score in test [1] is 1.09; in test [2], -0.28; in [3] it was -0.302; in test [5], 0.968; in test [6], -0.314; in test [7] it was 0.338. Also, the composite z-score was 0.348 in test [8]; 0.306 in test [9]; -0.0101 in [10]; -0.914 in [11]; -0.0138 in test [13]; -0.23 in test [14]. The composite z-score was -0.769 in [15]; -0.096 in test [16]; -0.349 in test [17]; -0.267 in test [18]; 0.155 in [19]; -0.29 in test [20]. Further, the z-score is -1.33 (inactive) in test [4] and -0.469 in test [12].

For the molecule `COCCOC(=O)N1C(=O)[C@@]2(c3cc(C#CC4=CCCCC4)ccc31)[C@H](C(N)=O)[C@H]1C(=O)O[C@H](c3ccccc3)[C@H](c3ccccc3)N1[C@@H]2c1ccc(O)cc1`, the composite z-score stood at 1.61 in test [1]; 0.0331 in [2]; 0.275 in [3]; 1.15 in test [5]; 0.96 in test [6]; 0.586 in [7]. Further, the composite z-score came out at 0.829 in test [8]; 0.318 in test [9]; 0.787 in test [10]; 1.13 in test [11]; 0.959 in test [13]; 1.16 in test [14]. The composite z-score was -0.308 in test [15]; -0.107 in [16]; -0.0362 in test [17]; -0.0956 in test [18]; 0.923 in test [19]; 1.51 in test [20]. Moreover, the figures for the z-score in test [4] and in test [12] were -1.18 (inactive) and -1.76, respectively.

In the case of `O=C(NC1CC1)[C@@H]1c2ccccc2C(=O)N(Cc2cc(F)cc(C(F)(F)F)c2)[C@H]1c1ccc(CO)cc1`, the composite z-score is 1.62 in test [1]; -0.284 in test [2]; 0.447 in test [3]; -0.216 in [5]; 0.296 in test [6]; -1.18 in [7]. Moreover, the composite z-score in test [8] is -0.317; in test [9], -0.666; in test [10] it was -0.142; in test [11], 0.558; in test [13] it was -1.05; in test [14], -0.768. In addition, the composite z-score in test [15] is -0.628; in test [16], -0.161; in test [17] it was -0.0709; in [18], 0.0308; in test [19], 0.0706; in test [20], -0.405. Besides, the values for the z-score in test [4] and in [12] were 0.191 (inactive) and -0.509, respectively.
